# Bioassay records as filed in PubChem.
# A selection: hits, their analogues and other compounds. The true share with any hit is near 12%.
# Insulin prom up: MIN6 insulin promoter up-regulation; MIN6 insulin promoter-GFP reporter, high-content imaging; stronger effect = higher value; z-score at 5 µM; 190,000 tested, 0.3% active; AID 1625;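 active = z-score above 3 at 5 µM with at least 500 cells counted in the well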
# INS promoter inh: TRM-6 insulin promoter activity inhibition; TRM-6 cells (human fetal islet line), insulin promoter-eGFP reporter, imaging; reporter expression induced with tamoxifen; inhibition, % at 2 µM; 130,000 tested, 0.9% active; AID 1273;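 active = inhibition above the mean plus 3 SD, with well images judged a real hit on visual review, cut at about 60% in these data, passing the limit was not always enough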
# KCC2 mod: KCC2 (human) Cl- transport modulation | Q9H2X9 | KCC2 cells, thallium flux FluoZin-2 fluorescence | B-score of Tl+ flux slope (higher = more flux/activation; lower = inhibition) at 10 µM | 190,000 tested, 2.2% active | AID 1456;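 active = thallium flux slope and its plate-corrected score both differing from the plate sample mean at a set confidence after two filtering rounds, in either direction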;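 note: slope of fluorescence scaled to starting intensity during 10 to 20 s after thallium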
# WT yeast gro inh: growth inhibition of WT yeast, mitochondrial fusion screen. mitochondrial fusion phenotypic screen, WT strain. 190,000 tested, 2.1% active. inhibition, % at 10 µM; in the data active = inhibition above about 58%; tested in S. cerevisiae
# L major viab: inhibitors of Leishmania major promastigote growth. 200,000 tested, 9% active. inhibition, % at 10 µM. Leishmania major promastigotes, resazurin fluorescence viability. AID 1063; in the data active = inhibition above about 50%;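 note: promastigotes grown with compound for 44 hours at 28 °C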
# ROMK primary: modulators of human ROMK potassium channel; Tet-inducible ROMK, thallium flux fluorescence; actives lie on both sides; P48048; 130,000 tested, 2% active; AID 1918; B-score at 10 µM;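 active = signal ratio slope over the read window, or its plate-corrected B-score, at least 3 SD from the plate mean, either direction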;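 note: B-score of the F/F0 ratio slope over 7 to 12 s after thallium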
# Target sequence (P48048 whole entry, looked up): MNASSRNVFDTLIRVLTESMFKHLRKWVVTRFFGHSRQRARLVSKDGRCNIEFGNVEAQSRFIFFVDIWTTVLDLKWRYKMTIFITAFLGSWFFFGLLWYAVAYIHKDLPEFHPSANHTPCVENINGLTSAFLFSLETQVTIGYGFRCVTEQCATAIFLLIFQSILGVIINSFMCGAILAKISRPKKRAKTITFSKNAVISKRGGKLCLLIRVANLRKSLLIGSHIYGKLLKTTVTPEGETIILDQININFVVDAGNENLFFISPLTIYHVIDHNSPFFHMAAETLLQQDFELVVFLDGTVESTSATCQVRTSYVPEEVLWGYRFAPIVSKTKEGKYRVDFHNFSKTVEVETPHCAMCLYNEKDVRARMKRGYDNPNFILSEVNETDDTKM
# * hit, by the source's call; / = not tested or not shown.
SMILES,Insulin prom up,INS promoter inh,KCC2 mod,WT yeast gro inh,L major viab,ROMK primary
CC(C)=CCN1CCN(Cc2cc(C(C)C)n[nH]2)CC1CCO (stereo not drawn),-0.09,/,0.28,-8,-9,/
O=S(=O)(c1ccc(F)cc1)N1CCn2c(nc3ccccc32)C1,0.44,/,/,7,-2,/
CNc1ccc(/C=C/C(=O)c2ccc(C)cc2)cc1[N+](=O)[O-],-1,/,-0.25,-10,24,/
O=C(Nc1nnc(-c2ccc3c(c2)OCCO3)o1)c1ccc(Cc2ccccc2)cc1,0.23,/,2.1,61*,-1,/
O=C(N/N=C/c1ccco1)C1CC1(c1ccccc1)c1ccccc1 (stereo not drawn),-0.18,-32,0.82,14,9,-0.13
OC(COc1c(Cl)cc(Cl)cc1Cl)CN1CCCCC1 (stereo not drawn),-0.88,-7,/,-3,97*,-2.4
Cc1cc(Nc2cccc(F)c2)nc(NCc2ccccc2)n1,/,/,0.14,68,100*,/
COC(=O)c1c(NC(=O)CN2CCC(C(N)=O)CC2)c2c(C)cccc2n1C,0.42,/,0.41,8,-2,0.49
COc1ccc(/C=C/C(=O)c2ccccc2)cc1COc1ccc(F)cc1,0.1,/,1.7,-8,60*,0.39
CCOC(=O)CN(c1cccc(C(C)=O)c1)S(C)(=O)=O,-0.94,-29,/,4,-5,0.76
Cc1ccc2c(c1)N=C(c1ccccc1)CC(C(Cl)Cl)=N2,-0.12,/,1.4,/,/,/
Cc1cc(C)c(C)c(S(=O)(=O)NC(C)C(=O)O)c1C (stereo not drawn),-0.19,/,-0.88,/,/,0.15
CCSc1nc(-c2cccnc2)ccc1C#N,2,11,-0.018,-2,77*,/
CN(C)c1ccc(N=Nc2nc3ccccc3n2C)cc1,-0.35,/,-2.3,/,/,/
O=C1CC(c2ccccc2)n2nc(N3C(=O)CCC3=O)nc2N1 (stereo not drawn),0.02,/,0.65,0,-5,/
Cc1ccccc1OCC(=O)OC1CCN(C)CC1,8.6*,32,0.2,-5,2,/
Cc1ccc(CSc2nnc3c(n2)OC2(Nc4ccccc4-3)C(=O)Nc3ccc(F)cc32)cc1 (stereo not drawn),0.88,/,-2.2,70*,4,-1.3
CC1CCN(Cc2ccc(-c3nnn(CC(=O)Nc4ccccc4Cl)n3)cc2)CC1,-2.2,/,0.098,-4,64*,-0.57
O=C(Nc1ccccc1Cl)c1ccc(Cl)cc1Cl,-0.7,/,-0.37,1,-3,1.4
COC(=O)CC1C(=O)NCCN1C(=O)OC(C)(C)C (stereo not drawn),-0.01,/,-0.43,-3,2,-0.087
COc1ccc(C2C(C#N)=C(N)OC3=C2C(=O)CCC3)cc1Cn1cc([N+](=O)[O-])cn1 (stereo not drawn),0.24,/,0.62,7,2,/
Cc1ccc(C2=NC3(CCCCC3)NC2=S)cc1,-0.3,62*,2.4,3,-2,1
CCN1CCCC1Cn1cnc2c([nH]c3cccc(Cl)c32)c1=O (stereo not drawn),-0.49,67,-0.14,-7,81*,/
CC1=NNC(=O)C1CCC(=O)N/N=C/c1c(Cl)cccc1Cl (stereo not drawn),-0.1,50,2.1,-7,0,0.11
O=C(COc1ccccc1-c1ccccc1)NCc1cccc(Cl)c1,-0.3,/,0.018,78*,17,/
SMILES,Insulin prom up,INS promoter inh,KCC2 mod,WT yeast gro inh,L major viab,ROMK primary
CC(C(=O)NCc1ccccc1)N1C(=O)CN(C)C(=O)c2ccccc21 (stereo not drawn),0.38,/,/,-12,-5,/
COc1ccccc1N(C(=O)c1ccncc1)c1nc(-c2ccc([N+](=O)[O-])cc2)cs1,-0.15,-5,-0.81,31,99*,-1.4
COc1cc2c(cc1OC)C1(CCCC1)C(N)=C2C#N,-0.06,38,0.89,-7,100*,/
COc1cccc(CC2(CO)CCCN(Cc3cc4ccccc4[nH]3)C2)c1 (stereo not drawn),-0.08,/,0.079,16,74*,-0.99
Cc1ccccc1C(=O)Nc1ccccc1C(=O)N/N=C\c1ccco1,-0.11,/,0.27,-12,-3,-0.014
Cc1nnc(N/N=C\c2ccc(-c3ccccc3[N+](=O)[O-])o2)n1N,0.11,29,-1.4,-6,58*,-0.27
O=C(Nc1cccc(F)c1)c1ccc(CSc2ccccc2)o1,0.98,-20,-2.7,54,3,-2.2
O=C(Nc1nnc(-c2cccs2)o1)c1cccc(Oc2ccccc2)c1,0.23,/,/,68,52*,/
Cc1cc(C(C)(C)C)oc1C(=O)O,0.43,47,0.68,-8,-7,0.24
C/C=C\C=C/C(=O)Nc1cccc(C2=NOC3(C2)C[C@@H](C(N)=O)N(C(=O)CCCCC)C3)c1 (stereo partly drawn),-0.4,/,1.1,/,/,/
